Compounds with a hit are over-represented: about 1.6% of the library has one in this group of screens.
KCNQ2 enhance: KCNQ2 (rat) channel potentiation. B-score at 10 µM. O88943. CHO-K1 KCNQ2, FluxOR thallium flux fluorescence; hits give high values. 310,000 compounds, 0.54% hits;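 active = fluorescence ratio B-score at least 3 SD of library B-scores, with initial fluorescence B-score within 3 of them, cut at about 5.3 in these data; same plate scores as AID 2156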;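 also: B-score of peak minus minimum over baseline fluorescence ratio after K+ and Tl+ stimulus; positive B-score means potentiation of KCNQ2 with more thallium influx and brighter signal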
KCNQ2 inh: blocks the rat KCNQ2 potassium channel. B-score at 10 µM. AID 2156. O88943. 310,000 compounds, 1.1% hits. CHO-K1 KCNQ2, FluxOR thallium flux, 20 min; hits give low values;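 active = fluorescence ratio B-score at most minus 3 library SDs, with starting brightness B-score within 2 library SDs, cut at about -5.5 in these data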
Kir21 conf inh: confirmation of mouse Kir2.1 potassium channel inhibitors. shares compounds with KCNQ2 enhance. Kir2.1-expressing cells, FluxOR thallium flux fluorescence; hits give low values. Tl flux remaining, % of negative control (hits give low values), % at 10 µM. 2,300 compounds, 41% hits;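 active = Primary-screen hit whose thallium flux fell at least 3 control SD below untreated wells in both duplicates, with normal baseline fluorescence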
HEK293 Tl flux: alters thallium flux in parental HEK293 cells, Kir2.1 counter-screen | shares compounds with KCNQ2 enhance | FluxOR thallium flux fluorescence; 0% = unstimulated blank wells | FluxOR signal as % of negative control (100 = no effect), % at 10 µM | 2,300 compounds, 19% hits;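 active = dye signal at least 3 control SD above or below untreated wells in both duplicates, raw fluorescence within 3, either direction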;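 also: percent is based on the flux ratio of peak minus minimum fluorescence over baseline F0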
CHO-K1 ctr: counter-screen for KCNQ2 potentiators: effect in parental CHO-K1 cells; activity increase over 3SD of controls, % at 10 µM; shares compounds with KCNQ2 enhance; FluxOR thallium flux fluorescence; zero = vehicle mean+3SD, 100% = vehicle-minus-blank window; 1,200 compounds, 43% hits;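 active = signal rise of at least 3 SD above the untreated control mean, in both duplicate wells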;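 also: counter screen of KCNQ2 potentiator hits so any rise reflects channel-independent effects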
KCNQ1 sel pot: human KCNQ1 counter-target activity of KCNQ2 potentiators; shares compounds with KCNQ2 enhance; CHO KCNQ1 stable, FluxOR thallium flux fluorescence; beyond 3SD, as % of vehicle-control signal; activation over 3SD threshold, % at 10 µM; 1,200 compounds, 28% hits; AID 2283;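 active = fluorescence ratio rise of at least 3 SD of vehicle wells above their mean, in both replicate wells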
KCNQ2 pot conf: confirmation of rat KCNQ2 potassium channel potentiators; shares compounds with KCNQ2 enhance; CHO-KCNQ2 cells, FluxOR thallium flux fluorescence; potentiation, less the hit threshold, % at 10 µM; 1,200 compounds, 68% hits; AID 2287;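 active = fluorescence ratio rising 3 SD or more over the vehicle control mean in both replicates, plus primary screen hit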;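 also: peak minus minimum thallium fluorescence divided by baseline after K/Tl stimulus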
Kir2-1 sel: mouse Kir2.1 off-target activity of KCNQ2 potentiators; 1,200 compounds, 2% hits; activity over 3SD threshold, % at 10 µM; shares compounds with KCNQ2 enhance; HEK293 Kir2.1, FluxOR thallium flux fluorescence; AID 2345;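 active = fluorescence ratio rise of at least 3 SD above the vehicle-control mean, seen in both replicates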
KCNQ2 W236L MoA: potentiates the retigabine-insensitive rat KCNQ2 W236L mutant channel. 940 compounds, 10% hits. CHO KCNQ2-W236L, automated patch clamp current. shares compounds with KCNQ2 enhance. current increase over 3SD of negative controls (%), hits give high values, % at 25 µM;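 active = current increase at least 3 SD of the untreated controls above them in both duplicate recordings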
Target sequence (O88943 whole entry W236L, looked up): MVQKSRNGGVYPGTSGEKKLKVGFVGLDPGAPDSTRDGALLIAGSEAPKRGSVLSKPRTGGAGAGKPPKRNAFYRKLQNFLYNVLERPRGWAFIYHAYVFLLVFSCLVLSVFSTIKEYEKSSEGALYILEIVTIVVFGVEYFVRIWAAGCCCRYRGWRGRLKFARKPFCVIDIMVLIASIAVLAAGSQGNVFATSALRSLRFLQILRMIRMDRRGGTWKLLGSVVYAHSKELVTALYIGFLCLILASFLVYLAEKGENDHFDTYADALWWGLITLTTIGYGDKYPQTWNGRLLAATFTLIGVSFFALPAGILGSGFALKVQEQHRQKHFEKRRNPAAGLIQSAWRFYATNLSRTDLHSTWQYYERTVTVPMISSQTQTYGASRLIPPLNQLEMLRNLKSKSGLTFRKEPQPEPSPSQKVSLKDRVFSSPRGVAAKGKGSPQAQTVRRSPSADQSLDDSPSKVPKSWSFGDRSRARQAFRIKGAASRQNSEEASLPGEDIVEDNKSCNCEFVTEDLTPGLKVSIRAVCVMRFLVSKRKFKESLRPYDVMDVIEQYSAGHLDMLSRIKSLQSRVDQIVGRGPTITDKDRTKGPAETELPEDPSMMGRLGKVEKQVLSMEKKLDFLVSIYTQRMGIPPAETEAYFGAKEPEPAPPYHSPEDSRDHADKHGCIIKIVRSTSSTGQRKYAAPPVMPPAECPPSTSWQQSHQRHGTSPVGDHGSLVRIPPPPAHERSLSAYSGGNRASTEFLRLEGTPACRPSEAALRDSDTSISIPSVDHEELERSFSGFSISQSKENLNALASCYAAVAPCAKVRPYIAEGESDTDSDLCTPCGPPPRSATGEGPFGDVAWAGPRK
Each line names hits and unclear results; the compound was inactive in the other large screens (follow-up assays come after a bar, where shown).

Cc1ccc(SCC(=O)OCC(=O)N(C)CC(=O)Nc2ccc(F)cc2)cc1C	KCNQ2 enhance 7.03 | Kir21 conf inh inactive | HEK293 Tl flux inactive | CHO-K1 ctr 10.4 | KCNQ1 sel pot 1.0 | KCNQ2 pot conf inactive | Kir2-1 sel inactive | KCNQ2 W236L MoA inactive
Cc1ccccc1C(=O)NC(=S)NCCC1=CCCCC1	none
COC(=O)C1=NN(C(=O)c2ccc(Cl)cc2)C(O)(c2ccccc2)C1 (centres undefined)	KCNQ2 enhance 7.22 | Kir21 conf inh inactive | HEK293 Tl flux 424.0% | CHO-K1 ctr inactive | KCNQ1 sel pot 94.6 | KCNQ2 pot conf 54.8 | Kir2-1 sel inactive | KCNQ2 W236L MoA inactive
NS(=O)(=O)c1cccc(NC(=O)Cc2ccc(Cl)c(Cl)c2)c1	none
COc1ccccc1CCNC(=O)CNC(=O)Cc1cccc2ccccc12	none
Cc1ccc(-c2cc(-c3ccccc3)[nH]c(=S)c2C#N)cc1	none
CCc1nn(C(CC)C(=O)NCCCN2CC(C)CC(C)C2)c(=O)c2cc3oc(C)cc3n12 (centres undefined)	none (no result: KCNQ2 enhance)
O=C(COC(=O)CCSc1ccc(Cl)cc1)NCCc1ccccc1	none (no result: KCNQ2 enhance)
Cc1ccc(C(=O)Nc2ccc3c(c2)C(=O)N(C)C3=O)c(C)c1	none
Cc1ccc(-c2c(C(=O)N/N=C/c3c[nH]c4ccccc34)nnn2-c2nonc2N)cc1	none
COc1cccc(CN2CCN(C(=O)c3cc(-c4ccccn4)nc4ccc(Cl)cc34)CC2)c1	none (no result: KCNQ2 enhance)
CCCCCCCCCCOC(=O)Cn1c(COc2ccccc2)[n+](C)c2ccccc21	none (no result: KCNQ2 enhance) | Kir21 conf inh inactive | HEK293 Tl flux inactive
COc1ccc(/C=N/Nc2cc(C)nc3c(C)cccc23)cc1	none (no result: KCNQ2 enhance)
COc1ccccc1CNCC(c1ccccc1)c1ccccc1	none (no result: KCNQ2 enhance) | Kir21 conf inh 48% | HEK293 Tl flux inactive
O=C(N/N=C1/C(=O)c2cccc3cccc1c23)c1ccc(Cl)cc1	KCNQ2 enhance 10 | Kir21 conf inh inactive | HEK293 Tl flux 213% | CHO-K1 ctr 46 | KCNQ1 sel pot 37 | KCNQ2 pot conf 14 | Kir2-1 sel inactive | KCNQ2 W236L MoA inactive
CCOC(=O)CN1C(=O)N[C@@H](c2cccc(F)c2)C(C(=O)OC)=C1C	none (no result: KCNQ2 enhance) | Kir21 conf inh inactive | HEK293 Tl flux inactive
COc1ccccc1Nc1ncnc2c1c(C)c(C)n2CCO	none
O=C(Cc1ccccc1)Nc1ccccc1N1CCCC1	KCNQ2 enhance 13 | CHO-K1 ctr inactive | KCNQ1 sel pot inactive | KCNQ2 pot conf 54 | Kir2-1 sel inactive | KCNQ2 W236L MoA inactive
Cc1ccc(C(=O)NCCC(=O)N2CCC3(CC2)NCCc2[nH]cnc23)cc1C	none (no result: KCNQ2 enhance)
CCCCOC(=O)Cn1c(=O)n(CC(=O)OCCCC)c2ccccc21	none (no result: KCNQ2 enhance) | Kir21 conf inh inactive | HEK293 Tl flux inactive
CCNC1CCS(=O)(=O)C1 (centres undefined)	none (no result: KCNQ2 enhance)
O=C(Nc1cccc(F)c1)C1CCCN(S(=O)(=O)c2cnc[nH]2)C1 (centres undefined)	none (no result: KCNQ2 enhance)
Cc1c(S(=O)(=O)N2CCN(c3cccc(C(F)(F)F)c3)CC2)c(=O)n(C)c(=O)n1C	KCNQ2 enhance 9.6 | Kir21 conf inh inactive | HEK293 Tl flux inactive | CHO-K1 ctr 5.5 | KCNQ1 sel pot 51 | KCNQ2 pot conf inactive | Kir2-1 sel inactive
COC(=O)/C(=C\c1cc(OC)c(OC)c(OC)c1)c1nc2ccccc2[nH]1	none (no result: KCNQ2 enhance)
CCOC(=O)c1ccc(NC(=S)NNC(=O)c2cc(-c3cccnc3)nc3ccccc23)cc1	none (no result: KCNQ2 enhance)
O=C(NC(=S)N1CCCC(C(F)(F)F)C1)c1ccc(F)cc1 (centres undefined)	none
COc1cccc(CCNC(=O)CCc2nnc(Cc3cc(OC)ccc3OC)o2)c1	none (no result: KCNQ2 enhance)
Cc1ccc(S(=O)(=O)CCC(=O)OCc2nc(N)nc(Nc3ccccc3C)n2)cc1	none
Clc1cccc(CSc2nccn2-c2ccccc2)c1	none (no result: KCNQ2 enhance) | Kir21 conf inh 63.5% | HEK293 Tl flux inactive
Nc1nc(-c2cccnc2)nc2sc3c(c12)CCCC3	none
COc1ccc(/C=C2\Sc3ccc(C(=O)N4CCc5ccccc5C4)cc3N(C)C2=O)cc1	none (no result: KCNQ2 enhance)
COc1cccc(CNCC(O)(c2ccc(Cl)cc2)c2ccc(Cl)cc2)c1	none (no result: KCNQ2 enhance)
O=C(Cc1ccccc1)Nc1ccc(NC(=O)c2ccco2)cc1Cl	none (no result: KCNQ2 enhance)
Cc1ccc(OCC(O)CNCc2ccc(F)cc2)cc1 (centres undefined)	none | Kir21 conf inh 27.0% | HEK293 Tl flux inactive
CC(=O)C1=C(C)NC(SCC(=O)c2ccc(Cl)cc2Cl)=C(C#N)C1c1ccco1 (centres undefined)	none
COc1cccc(-c2nc3ccc(C(=O)NC(C)Cc4cccnc4)cc3o2)c1 (centres undefined)	none (no result: KCNQ2 enhance)
COc1ccc(Cl)cc1C(=O)OCC(=O)N(C)CC(=O)Nc1ccc(F)cc1	none
Cc1ccc(CN2CCSc3ccc(C(=O)NC4CCCC4)cc32)cc1	none (no result: KCNQ2 enhance)
Cc1cccc(NS(=O)(=O)c2c(C)nc3scc(C)n3c2=O)c1	none
CCCC1=NN2C(=N)/C(=C\c3cc(C)n(Cc4ccccc4)c3C)C(=O)N=C2S1	KCNQ2 enhance 12 | Kir21 conf inh inactive | HEK293 Tl flux inactive | CHO-K1 ctr 21 | KCNQ1 sel pot inactive | KCNQ2 pot conf inactive | Kir2-1 sel inactive | KCNQ2 W236L MoA inactive
C/C(=N/NC(=O)CNC(=O)COc1cccc(C)c1)c1ccc(Cl)cc1	none
Cc1ccc(-n2c(=S)[nH]c3sc4c(c3c2=O)CCC4)cc1	none
CC(Oc1ccc(F)cc1)C(=O)Nc1cc(S(=O)(=O)N2CCOCC2)ccc1N1CCCC1 (centres undefined)	none
CC(NC(=O)/C(C#N)=C/c1ccc([N+](=O)[O-])o1)c1ccccc1 (centres undefined)	none (no result: KCNQ2 enhance) | Kir21 conf inh inactive | HEK293 Tl flux 64.0%
Cc1ccc(C2C(C#N)=C(N)OC3=C2C(=O)CCC3)s1 (centres undefined)	KCNQ2 enhance 6.48 | Kir21 conf inh inactive | HEK293 Tl flux inactive | CHO-K1 ctr inactive | KCNQ1 sel pot 3.7 | KCNQ2 pot conf 1.5 | Kir2-1 sel inactive | KCNQ2 W236L MoA inactive
OC(CNCCc1ccccc1)c1ccccc1 (centres undefined)	none | Kir21 conf inh 44.5% | HEK293 Tl flux inactive
CC(c1ccccc1)N1C(=O)/C(=C/c2ccncc2)SC1=S (centres undefined)	none (no result: KCNQ2 enhance)

Bioassay records as filed in PubChem.
